Key:
Test in all cases: DAPPL (digital affinity profiling via proximity ligation, sequencing); 10 mM Tris-HCl pH 7.5, 50 mM NaCl, 1 mM DTT, 4% glycerol, room temperature, 30 min; GST-TFs on glutathione beads, 16-mer random dsDNA library, 0.1% formaldehyde crosslink after washing; high values mean tight binding
Conditions in all cases: protein: recombinant; tags: N-terminal GST; dsDNA, one strand shown
[1] = target: T1, FLI1 (Homo sapiens, UniProt Q01543 1-452)
T1 sequence: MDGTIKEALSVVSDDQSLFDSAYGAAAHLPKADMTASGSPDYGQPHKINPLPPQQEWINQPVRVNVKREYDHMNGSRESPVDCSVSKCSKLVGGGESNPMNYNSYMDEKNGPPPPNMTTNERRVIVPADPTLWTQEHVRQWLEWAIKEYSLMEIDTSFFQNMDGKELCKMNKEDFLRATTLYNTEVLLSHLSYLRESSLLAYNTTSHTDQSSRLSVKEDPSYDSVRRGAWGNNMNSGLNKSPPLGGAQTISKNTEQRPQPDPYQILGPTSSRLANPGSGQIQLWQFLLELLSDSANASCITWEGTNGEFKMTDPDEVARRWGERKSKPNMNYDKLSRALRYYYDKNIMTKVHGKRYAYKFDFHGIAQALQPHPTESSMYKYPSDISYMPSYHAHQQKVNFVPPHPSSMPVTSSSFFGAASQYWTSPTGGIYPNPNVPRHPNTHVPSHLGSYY
Method in brief: (§1)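 Pools were built from human transcription factors expressed in yeast as GST fusions, captured on glutathione beads and DNA-barcoded, along with a tag-only sample. Incubation with 200 nmole of a 16-mer random double-stranded DNA library lasted 30 min at room temperature in Tris/NaCl/DTT/glycerol buffer, and was followed by washing, 0.1% formaldehyde crosslinking, proximity ligation, PCR amplification and Illumina NextSeq500 sequencing. Binding signal is the quotient of each hexamer's read frequency for a factor and its frequency for the tag-only sample.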

[2] = target: T2, GABPA (Homo sapiens, UniProt Q06546 1-454)
T2 sequence: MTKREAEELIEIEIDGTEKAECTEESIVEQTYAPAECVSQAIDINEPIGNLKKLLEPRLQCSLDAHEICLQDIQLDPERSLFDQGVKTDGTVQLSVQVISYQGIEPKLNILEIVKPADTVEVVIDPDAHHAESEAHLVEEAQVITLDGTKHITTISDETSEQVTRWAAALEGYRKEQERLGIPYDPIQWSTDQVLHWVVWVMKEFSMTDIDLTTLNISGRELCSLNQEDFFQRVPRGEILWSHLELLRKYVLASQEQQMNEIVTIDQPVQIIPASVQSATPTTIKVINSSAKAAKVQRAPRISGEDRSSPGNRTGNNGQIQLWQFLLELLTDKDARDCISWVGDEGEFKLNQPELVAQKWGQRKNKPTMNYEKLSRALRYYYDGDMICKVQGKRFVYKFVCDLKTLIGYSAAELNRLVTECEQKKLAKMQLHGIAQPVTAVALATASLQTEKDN
Method in brief: as §1

[3] = target: T3, ERG (Homo sapiens, UniProt P11308 1-479)
T3 sequence: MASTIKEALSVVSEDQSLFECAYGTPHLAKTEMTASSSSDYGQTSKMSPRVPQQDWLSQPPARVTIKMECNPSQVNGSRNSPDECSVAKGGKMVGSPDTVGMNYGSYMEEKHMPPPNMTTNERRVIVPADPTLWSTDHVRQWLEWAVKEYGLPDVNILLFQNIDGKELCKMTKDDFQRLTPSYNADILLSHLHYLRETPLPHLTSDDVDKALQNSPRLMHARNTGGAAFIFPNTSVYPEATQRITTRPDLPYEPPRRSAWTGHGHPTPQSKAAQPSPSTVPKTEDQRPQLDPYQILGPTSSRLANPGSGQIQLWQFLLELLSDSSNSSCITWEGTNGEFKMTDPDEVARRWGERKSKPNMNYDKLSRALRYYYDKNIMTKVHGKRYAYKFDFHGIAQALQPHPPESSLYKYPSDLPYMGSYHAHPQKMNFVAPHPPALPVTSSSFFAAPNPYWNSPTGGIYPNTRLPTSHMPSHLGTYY
Method in brief: as §1

[4] = target: ELF1 (Homo sapiens, UniProt P32519 1-619)
Method in brief: as §1

[5] = target: T4, EHF (Homo sapiens, UniProt Q9NZC4 1-300)
T4 sequence: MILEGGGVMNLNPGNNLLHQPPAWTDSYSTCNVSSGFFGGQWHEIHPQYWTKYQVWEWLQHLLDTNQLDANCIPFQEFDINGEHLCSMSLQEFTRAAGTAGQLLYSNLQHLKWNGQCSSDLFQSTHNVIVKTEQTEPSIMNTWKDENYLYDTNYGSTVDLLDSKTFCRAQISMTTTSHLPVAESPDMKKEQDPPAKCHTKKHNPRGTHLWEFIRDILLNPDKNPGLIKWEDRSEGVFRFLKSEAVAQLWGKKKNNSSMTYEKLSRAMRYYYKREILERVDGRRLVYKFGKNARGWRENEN
Method in brief: as §1

[6] = target: SPI1 (Homo sapiens, UniProt P17947 1-270)
Method in brief: as §1

[7] = target: SPIB (Homo sapiens, UniProt Q01892 1-262)
Method in brief: as §1

[8] = target: T5, ELK3 (Homo sapiens, UniProt P41970 1-407)
T5 sequence: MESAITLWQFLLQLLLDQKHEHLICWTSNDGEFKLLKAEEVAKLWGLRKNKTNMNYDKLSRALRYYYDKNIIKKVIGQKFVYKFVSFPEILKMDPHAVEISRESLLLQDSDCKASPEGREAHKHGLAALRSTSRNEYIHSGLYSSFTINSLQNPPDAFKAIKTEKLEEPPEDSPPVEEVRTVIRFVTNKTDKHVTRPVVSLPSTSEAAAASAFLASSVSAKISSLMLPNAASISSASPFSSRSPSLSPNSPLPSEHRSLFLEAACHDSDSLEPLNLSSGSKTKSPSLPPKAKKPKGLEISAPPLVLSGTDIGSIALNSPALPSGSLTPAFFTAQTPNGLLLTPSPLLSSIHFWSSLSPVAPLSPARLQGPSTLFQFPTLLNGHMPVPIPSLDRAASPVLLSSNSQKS
Method in brief: as §1

[9] = target: T6, ELK1 (Homo sapiens, UniProt P19419 1-428)
T6 sequence: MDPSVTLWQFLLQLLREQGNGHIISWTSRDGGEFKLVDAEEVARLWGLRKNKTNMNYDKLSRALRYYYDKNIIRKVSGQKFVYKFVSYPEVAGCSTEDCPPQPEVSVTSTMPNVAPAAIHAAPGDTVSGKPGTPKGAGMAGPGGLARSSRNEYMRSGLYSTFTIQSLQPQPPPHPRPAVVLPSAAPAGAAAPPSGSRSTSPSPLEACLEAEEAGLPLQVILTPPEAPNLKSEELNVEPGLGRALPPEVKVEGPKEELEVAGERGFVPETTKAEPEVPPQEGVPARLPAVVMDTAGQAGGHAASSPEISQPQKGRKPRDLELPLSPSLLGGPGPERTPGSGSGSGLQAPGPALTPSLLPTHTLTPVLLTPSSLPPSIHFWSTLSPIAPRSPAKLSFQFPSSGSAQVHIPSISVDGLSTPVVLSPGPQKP
Method in brief: as §1

ELF1, sequence (P32519 whole entry): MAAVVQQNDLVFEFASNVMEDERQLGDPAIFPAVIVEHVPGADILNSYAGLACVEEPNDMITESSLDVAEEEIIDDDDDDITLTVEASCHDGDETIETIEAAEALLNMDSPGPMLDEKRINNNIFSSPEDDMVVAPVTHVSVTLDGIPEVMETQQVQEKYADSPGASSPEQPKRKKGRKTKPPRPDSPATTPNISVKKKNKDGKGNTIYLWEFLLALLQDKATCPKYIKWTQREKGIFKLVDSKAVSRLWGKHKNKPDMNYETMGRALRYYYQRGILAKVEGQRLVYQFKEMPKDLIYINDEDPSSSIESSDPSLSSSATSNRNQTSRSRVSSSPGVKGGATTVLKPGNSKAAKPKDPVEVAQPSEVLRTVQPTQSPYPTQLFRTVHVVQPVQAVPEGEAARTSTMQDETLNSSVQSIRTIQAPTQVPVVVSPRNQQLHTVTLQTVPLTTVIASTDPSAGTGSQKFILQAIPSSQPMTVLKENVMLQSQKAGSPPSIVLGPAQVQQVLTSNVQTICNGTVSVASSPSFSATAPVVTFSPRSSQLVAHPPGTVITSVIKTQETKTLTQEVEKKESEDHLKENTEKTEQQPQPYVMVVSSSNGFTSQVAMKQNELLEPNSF
SPIB, sequence (Q01892 whole entry): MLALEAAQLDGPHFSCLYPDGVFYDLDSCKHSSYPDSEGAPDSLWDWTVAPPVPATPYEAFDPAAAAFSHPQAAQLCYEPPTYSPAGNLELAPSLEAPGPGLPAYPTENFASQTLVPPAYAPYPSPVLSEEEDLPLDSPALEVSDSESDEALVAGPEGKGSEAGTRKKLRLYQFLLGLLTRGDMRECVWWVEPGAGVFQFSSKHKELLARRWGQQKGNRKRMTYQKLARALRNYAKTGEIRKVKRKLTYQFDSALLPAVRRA

Row | Sequence | binding signal [1] | binding signal [2] | binding signal [3] | binding signal [4] | binding signal [5] | binding signal [6] | binding signal [7] | binding signal [8] | binding signal [9]
1 | GTTCCA | 1.12 fold enrichment (6-mer frequency, TF over GST control) | 1.03 fold enrichment (6-mer frequency, TF over GST control) | 1.01 fold enrichment (6-mer frequency, TF over GST control) | 1.11 fold enrichment (6-mer frequency, TF over GST control) | 1 fold enrichment (6-mer frequency, TF over GST control) | 1.03 fold enrichment (6-mer frequency, TF over GST control) | 1.1 fold enrichment (6-mer frequency, TF over GST control) | 1.08 fold enrichment (6-mer frequency, TF over GST control) | 
2 | TCTAGG | 1.12 fold enrichment (6-mer frequency, TF over GST control) | 1.1 fold enrichment (6-mer frequency, TF over GST control) | 1.02 fold enrichment (6-mer frequency, TF over GST control) | 1.05 fold enrichment (6-mer frequency, TF over GST control) |  |  | 1.11 fold enrichment (6-mer frequency, TF over GST control) | 1.07 fold enrichment (6-mer frequency, TF over GST control) | 
3 | CTCGGT | 1.12 fold enrichment (6-mer frequency, TF over GST control) | 1.09 fold enrichment (6-mer frequency, TF over GST control) | 1.04 fold enrichment (6-mer frequency, TF over GST control) | 1.17 fold enrichment (6-mer frequency, TF over GST control) | 1.07 fold enrichment (6-mer frequency, TF over GST control) | 1.1 fold enrichment (6-mer frequency, TF over GST control) | 1.21 fold enrichment (6-mer frequency, TF over GST control) |  | 
4 | TGCTGT | 1.03 fold enrichment (6-mer frequency, TF over GST control) |  |  | 1.09 fold enrichment (6-mer frequency, TF over GST control) | 1.13 fold enrichment (6-mer frequency, TF over GST control) |  | 1 fold enrichment (6-mer frequency, TF over GST control) |  | 1 fold enrichment (6-mer frequency, TF over GST control)
5 | GCAATG | 1.05 fold enrichment (6-mer frequency, TF over GST control) |  |  | 1.08 fold enrichment (6-mer frequency, TF over GST control) | 1.04 fold enrichment (6-mer frequency, TF over GST control) |  |  | 1.03 fold enrichment (6-mer frequency, TF over GST control) | 1.08 fold enrichment (6-mer frequency, TF over GST control)

— paper PMC7862700, “An all-to-all approach to the identification of sequence-specific readers for epigenetic DNA modifications on cytosine”
